The whole screen tested about 5,500 compounds, of which about 2,000 (36%) were called active. About 18% were inconclusive and are not listed. No stated cut-off is given here; in the data, active means normalized growth mostly below about 0.91 (no sharp cut-off); inconclusive means no clear call, values can overlap the other calls; inactive means mostly above about 0.92. This is one part of the list.
Assay: chemical genetic growth profiling, strain panel (AID 1159580);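 further: tested at 20 µM; growth read once vehicle control cultures reached saturation at 30 °C; 1 = growth at the plate median or of vehicle wells; lower values mean less growth of the strain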
Conditions: growth OD

Measured: normalized growth

O=C(O)c1nc2cc(Cl)c(Cl)cc2[nH]c1=O
inactive: S. cerevisiae deletion strains, locus YJR075W, strain HOC1, active compounds read low 1.07 | S. cerevisiae deletion strains, locus YKL009W, strain mrt4, active compounds read low 0.949 | S. cerevisiae deletion strains, locus YKL068W, active compounds read low 0.981 | S. cerevisiae deletion strains, locus YKL085W, strain MDH1 (second series), active compounds read low 1.02 | S. cerevisiae deletion strains, locus YKL085W, strain MDH1, active compounds read low 1.02 | S. cerevisiae deletion strains, locus YKL160W, strain elf1, active compounds read low 0.996 | S. cerevisiae deletion strains, locus YKL190W, strain CNB1, active compounds read low 0.996 | S. cerevisiae deletion strains, locus YKR001C, strain vps1, active compounds read low 0.983 | S. cerevisiae deletion strains, locus YKR026C, strain gcn3, active compounds read low 1.02 | S. cerevisiae deletion strains, locus YKR091W, strain srl3, active compounds read low 1.01 | S. cerevisiae deletion strains, locus YLL001W, strain dnm1, active compounds read low 1.01 | S. cerevisiae deletion strains, locus YLL026W, active compounds read low 1.01 | S. cerevisiae deletion strains, locus YLL041C, strain sdh2, active compounds read low 1.01 | S. cerevisiae deletion strains, locus YLR027C, strain aat2, active compounds read low 1.01 | S. cerevisiae deletion strains, locus YLR039C, strain RIC1, active compounds read low 1.01 | S. cerevisiae deletion strains, locus YLR058C, strain SHM2, active compounds read low 1 | S. cerevisiae deletion strains, locus YLR102C, strain apc9, active compounds read low 0.987 | S. cerevisiae deletion strains, locus YLR113W, strain HOG1, active compounds read low 0.987 | S. cerevisiae deletion strains, locus YLR221C, strain rsa3, active compounds read low 1 | S. cerevisiae deletion strains, locus YLR258W, strain gsy2, active compounds read low 1.02 | S. cerevisiae deletion strains, locus YLR262C, strain YPT6 (second series), active compounds read low 1.02 | S. cerevisiae deletion strains, locus YLR262C, strain YPT6, active compounds read low 0.981 | S. cerevisiae deletion strains, locus YLR268W, strain sec22, active compounds read low 1 | S. cerevisiae deletion strains, locus YLR320W, strain mms22, active compounds read low 1.02 | S. cerevisiae deletion strains, locus YLR330W, strain CHS5, active compounds read low 0.994 | S. cerevisiae deletion strains, locus YLR342W, strain FKS1 (second series), active compounds read low 1.02 | S. cerevisiae deletion strains, locus YLR342W, strain FKS1, active compounds read low 1.03 | S. cerevisiae deletion strains, locus YLR357W, strain rsc2, active compounds read low 1.01 | S. cerevisiae deletion strains, locus YLR370C, strain arc18, active compounds read low 1.03 | S. cerevisiae deletion strains, locus YLR371W, strain rom2, active compounds read low 0.968 | S. cerevisiae deletion strains, locus YLR384C, strain iki3, active compounds read low 1 | S. cerevisiae deletion strains, locus YLR418C, strain cdc73, active compounds read low 1.05 | S. cerevisiae deletion strains, locus YML016C, strain PPZ1, active compounds read low 0.995 | S. cerevisiae deletion strains, locus YML032C, strain rad52, active compounds read low 0.977 | S. cerevisiae deletion strains, locus YML120C, strain ndi1, active compounds read low 1 | S. cerevisiae deletion strains, locus YML124C, strain tub3, active compounds read low 0.993 | S. cerevisiae deletion strains, locus YMR058W, strain fet3, active compounds read low 1.02 | S. cerevisiae deletion strains, locus YMR078C, strain ctf18, active compounds read low 0.99 | S. cerevisiae deletion strains, locus YMR125W, strain sto1, active compounds read low 1.02 | S. cerevisiae deletion strains, locus YMR129W, active compounds read low 1 | S. cerevisiae deletion strains, locus YMR205C, strain PFK2, active compounds read low 1.04 | S. cerevisiae deletion strains, locus YMR223W, strain ubp8, active compounds read low 0.996 | S. cerevisiae deletion strains, locus YMR231W, strain pep5, active compounds read low 1.02 | S. cerevisiae deletion strains, locus YMR263W, strain SAP30, active compounds read low 1.02 | S. cerevisiae deletion strains, locus YMR307W, strain GAS1, active compounds read low 1.04 | S. cerevisiae deletion strains, locus YNL067W, strain RPL9B, active compounds read low 0.948 | S. cerevisiae deletion strains, locus YNL071W, strain lat1, active compounds read low 1.01 | S. cerevisiae deletion strains, locus YNL128W, strain TEP1, active compounds read low 1.04 | S. cerevisiae deletion strains, locus YNL153C, strain GIM3, active compounds read low 1.03 | S. cerevisiae deletion strains, locus YNL183C, strain NPR1, active compounds read low 0.933 | S. cerevisiae deletion strains, locus YNL209W, strain ssb2, active compounds read low 1.01 | S. cerevisiae deletion strains, locus YNL233W, strain BNI4, active compounds read low 1.03 | S. cerevisiae deletion strains, locus YNL248C, strain rpa49, active compounds read low 0.984 | S. cerevisiae deletion strains, locus YNL250W, strain rad50, active compounds read low 0.988 | S. cerevisiae deletion strains, locus YNL271C, strain bni1, active compounds read low 0.991 | S. cerevisiae deletion strains, locus YNL298W, strain CLA4, active compounds read low 0.993 | S. cerevisiae deletion strains, locus YNL307C, strain MCK1, active compounds read low 1.01 | S. cerevisiae deletion strains, locus YNL322C, strain KRE1 (second series), active compounds read low 1.01 | S. cerevisiae deletion strains, locus YNL322C, strain KRE1, active compounds read low 0.998 | S. cerevisiae deletion strains, locus YNR049C, strain mso1, active compounds read low 1.01 | S. cerevisiae deletion strains, locus YNR052C, strain pop2, active compounds read low 0.982 | S. cerevisiae deletion strains, locus YOL006C, strain TOP1, active compounds read low 1.09 | S. cerevisiae deletion strains, locus YOL012C, strain htz1 0.84 | S. cerevisiae deletion strains, locus YOL147C, strain pex11, active compounds read low 0.998 | S. cerevisiae deletion strains, locus YOR001W, strain rrp6, active compounds read low 0.994 | S. cerevisiae deletion strains, locus YOR061W, strain CKA2, active compounds read low 1 | S. cerevisiae deletion strains, locus YOR069W, strain VPS5, active compounds read low 0.997 | S. cerevisiae deletion strains, locus YOR070C, strain gyp1, active compounds read low 1.01 | S. cerevisiae deletion strains, locus YOR080W, strain dia2, active compounds read low 1.02 | S. cerevisiae deletion strains, locus YOR083W, strain WHI5, active compounds read low 0.981 | S. cerevisiae deletion strains, locus YOR106W, strain vam3, active compounds read low 0.994 | S. cerevisiae deletion strains, locus YOR136W, strain idh2, active compounds read low 0.992 | S. cerevisiae deletion strains, locus YOR144C, strain elg1, active compounds read low 0.993 | S. cerevisiae deletion strains, locus YOR184W, strain ser1, active compounds read low 0.988 | S. cerevisiae deletion strains, locus YOR231W, strain MKK1, active compounds read low 1.01 | S. cerevisiae deletion strains, locus YOR265W, strain rbl2, active compounds read low 0.999 | S. cerevisiae deletion strains, locus YOR270C, strain vph1, active compounds read low 1.05 | S. cerevisiae deletion strains, locus YOR290C, strain snf2, active compounds read low 1 | S. cerevisiae deletion strains, locus YOR316C, strain cot1, active compounds read low 0.987 | S. cerevisiae deletion strains, locus YPL051W, strain arl3, active compounds read low 0.989 | S. cerevisiae deletion strains, locus YPL055C, strain LGE1, active compounds read low 0.981 | S. cerevisiae deletion strains, locus YPL078C, strain atp4, active compounds read low 1 | S. cerevisiae deletion strains, locus YPL106C, strain sse1, active compounds read low 1.02 | S. cerevisiae deletion strains, locus YPL240C, strain hsp82, active compounds read low 1 | S. cerevisiae deletion strains, locus YPL241C, strain CIN2, active compounds read low 0.992 | S. cerevisiae deletion strains, locus YPL256C, strain CLN2, active compounds read low 0.994 | S. cerevisiae deletion strains, locus YPR119W, strain clb2, active compounds read low 0.996 | S. cerevisiae deletion strains, locus YPR141C, strain kar3, active compounds read low 0.99 | S. cerevisiae deletion strains, locus YPR163C, strain tif3, active compounds read low 0.992 | S. cerevisiae deletion strains, locus YPR167C, strain met16, active compounds read low 0.996 | S. cerevisiae deletion strains, strain wtn01, active compounds read low 1.01 | S. cerevisiae strains, strain wild type, active compounds read low 1.01

Reference: PubChem BioAssay AID1159580 (chemical genetic matrix, 2015)
